Assay results as given in PubChem BioAssay (NCATS).
Records with an inconclusive call do not appear. Entries that show only a call come without a potency. Activity calls are given as the source filed them. The call rests on the fitted dose curve; in most records, active means well fitted inhibition curve with a large enough effect; inconclusive means small, poorly fitted or top-dose-only effect; inactive means flat fitted curve, though single readings scatter.

target: Calcium and integrin-binding protein 1 (Homo sapiens) (UniProt Q99828); assay: Primary qHTS for Identification of Calcium Integrin Binding Protein 1 (CIB1) Competitor (AID 1508620); conditions: CIB1-GST / FITC-alphaIIb peptide fluorescence polarization; series mostly up to 114 µM;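 further: GST tagged CIB1 binding a fluorescein labelled alphaIIb integrin peptide tracer; top concentration of the series differs between compounds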
Summary of the method: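 Fluorescence polarization competition: CIB1-GST (1 uM final) preincubated with compound 15 min at room temperature, then FITC-labeled alphaIIb peptide (100 nM final) added for another 15 min. Polarization read at Ex 480/Em 540.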

Sequence of Calcium and integrin-binding protein 1 (Homo sapiens) (Q99828 whole entry, looked up): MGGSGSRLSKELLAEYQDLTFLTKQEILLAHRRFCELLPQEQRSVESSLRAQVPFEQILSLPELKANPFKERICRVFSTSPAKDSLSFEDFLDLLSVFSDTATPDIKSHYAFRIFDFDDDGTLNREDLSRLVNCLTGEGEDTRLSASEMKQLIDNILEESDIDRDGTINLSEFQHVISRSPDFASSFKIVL

| Structure (SMILES) | Potency |
| --- | --- |
| Cc1cc(C)nc(SCC(=O)Nc2ncc(Cc3cccc4ccccc34)s2)n1 | inactive |
| CCN1C(C)(C)CC(Oc2ccc(C(=O)Nc3ccc(NC(=O)Nc4cc(C(C)(C)C)on4)cc3)nc2)CC1(C)C | inactive |
| CC[C@H](C(=O)Nc1ccccc1N1CCCC1)c1ccccc1 | inactive |
